# Screening data: PubChem, Sanford-Burnham Center for Chemical Genomics
# Only a selection was taken, and hits are over-represented in it overall.
# ER stress surv: ER stress cell death inhibition; CSM14.1 thapsigargin ER stress survival, ATP luminescence; relative survival (cellular ATP), % at 15 µg/mL (by protocol); actives 0.33% (n = 48,000); AID 1010;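 active = survival measured by cellular ATP above 50% at 15 µg/ml in the first screen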;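 also: cell death triggered by about 15 µM thapsigargin; ATP read 24 h after thapsigargin was added; plate controls were thapsigargin with DMSO for no effect and DMSO without thapsigargin for full effect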
# * = called active by the depositor.
SMILES,ER stress surv
O=[N+]([O-])c1cncc([N+](=O)[O-])c1Nc1ccc(Cl)cn1,-2.3
CC(/C=C1\SC(=O)N(c2ccc(O)cc2)C1=O)=C\c1ccccc1,11.7
Cc1ccc(/C=C2\SC(=Nc3cccc(Cl)c3C)NC2=O)cc1[N+](=O)[O-],-3.9
N#Cc1c2ncn(CC(=NO)c3ccccc3)c(=O)c2c2n1CCC2,7.5
O=C(c1cccc(Cl)c1)N1CCN(c2cccc(Cl)c2)CC1,8.0
O=C1C=C(NNC(=O)c2ccncc2)CC(c2ccco2)C1 (centres undefined),8.8
O=C(/C=C/c1ccc(-c2ccc(Cl)cc2Cl)o1)NCCCN1CCOCC1,-9.1
CCOc1cc(/C=C2/SC(=S)N(C)C2=O)ccc1OCCOc1ccccc1C,2.5
COc1ccc(C2Nc3ccccc3NC3=C2C(=O)CC(c2ccccc2)C3)cc1Br (centres undefined),29.3
COc1ccc(CC(=O)N2CCN(c3cccc(Cl)c3)CC2)cc1OC,7.1
O=C(O)/C=C/C(=O)Nc1ccc(-c2ccc(NC(=O)/C=C/C(=O)O)cc2)cc1,-2.6
Cc1cc(OCCCCCn2ccnc2)cc(C)c1Cl,37.0
CCOc1ccc(C2CC(=O)NC(SCC#N)=C2C#N)cc1OC (centres undefined),14.3
CC(=O)c1ccc(NC(=O)/C=C/c2ccc(C(C)C)cc2)cc1,10.2
CC(C)OP(=O)(OC(C)C)C(Nc1cccc(N)c1)c1cccc(N)c1 (centres undefined),81.1*
COc1cc(/C=N/NC(=O)COc2ccc(Cl)cc2Br)cc(Br)c1O,-4.2
Cc1ccc(S(=O)(=O)N2CCN(Cc3ccc(Br)cc3)CC2)cc1,25.8
CCOC(=O)C1=C(O)/C(=C/c2ccc(C(C)(C)C)cc2)N=C1C,0.5
COc1ccc(NC(=O)CCN2C(=O)/C(=C\c3cccc(OC)c3)SC2=S)cc1,25.9
O=C(N/N=C/c1cccc([N+](=O)[O-])c1)C(Oc1ccccc1)Oc1ccccc1,4.7
Cc1ccc(/C(O)=C2/C(=O)C(=O)N(CCCn3ccnc3)C2c2ccc(Cl)cc2)cc1 (centres undefined),12.1
COc1cccc(CN2CCN(S(=O)(=O)c3ccc(Cl)cc3)CC2)c1,2.4
CCOc1cc(C2Nc3ccccc3NC3=C2C(=O)CC(c2ccc(OC)cc2)C3)cc(Br)c1O (centres undefined),64.0*
CC1(C)CC(=O)C2=C(C1)Nc1ccccc1NC2c1cccc(F)c1 (centres undefined),-0.4
COc1ccc(-c2nc(-c3cc(OC)c(OC)cc3OC)[nH]c2-c2ccc(OC)cc2)cc1,116.5*
SMILES,ER stress surv
Cc1ccc(N(Cc2ccc(C(=O)N/N=C/c3cc(Br)c(C)o3)cc2)S(C)(=O)=O)cc1C,80.3*
Cc1ccc(P(=O)(CSC(=N)N)c2ccc(C)cc2)cc1,58.4*
CC(C)(C)c1ccc(C(=O)N2N=C(c3cccnc3)CC2(O)C(F)(F)F)cc1 (centres undefined),55.2*
CCC(C)c1ccc(OCCOc2ccc(/C=C3/SC(=S)N(C)C3=O)cc2OC)cc1 (centres undefined),88.8*
Cc1ccc(C2(c3ccc(C)cc3)CC2C(=O)Nc2ccccc2)cc1 (centres undefined),5.9
O=C(CSc1nnc(-c2cccs2)n1-c1ccccc1)c1ccccc1,3.0
O=Cc1ccc(OC(=O)c2ccc(I)cc2)cc1,7.3
COc1cccc(C2=NN(C(=O)c3ccc(C(C)(C)C)cc3)C(O)(C(F)(F)F)C2)c1 (centres undefined),1.3
COc1ccc(CN2CCN(C(=O)c3ccccc3)CC2)c(OC)c1OC,0.8
COc1ccccc1OCCNC(=O)c1ccc(Oc2ccccc2)cc1,52.2*
COc1ccc(C2CC(=O)C3=C(C2)Nc2ccccc2NC3c2ccc(OCc3ccccc3)c(OC)c2)cc1 (centres undefined),-0.5
CC(C)OP(=O)(OC(C)C)C(Nc1cccc([N+](=O)[O-])c1)c1cccc([N+](=O)[O-])c1 (centres undefined),5.5
COc1ccc(C2C3=C(CC(c4ccccc4)CC3=O)Nc3ccccc3N2C(=O)C(C)C)cc1OC (centres undefined),2.3
CN(C)c1nccc(N(Cc2ccccc2)Cc2ccccc2)c1C#N,82.6*
CCn1c2ccccc2c2cc(CN3CCN(C(=O)c4ccncc4)CC3)ccc21,16.6
COc1ccc(C(=O)N2CCN(Cc3ccccc3)CC2)c(OC)c1,-1.6
Cc1ccnc(NC(=O)C(c2ccccc2)c2ccccc2)c1,86.0*
O=[N+]([O-])c1cccc(/C=N\N2CCN(C(c3ccccc3)c3ccccc3)CC2)c1,52.4*
CCN1C(=N)N(c2nc(N(C)C)nc(N(C)C)n2)CC1=O,-6.0
COc1cc(OC)cc(C(=O)N2CCN(Cc3ccccn3)CC2)c1,0.5
O=C(COc1ccc(Cl)cc1)NCc1cccnc1,17.5
CCn1c2ccccc2c2cc(CN3CCN(Cc4cc(OC)c(OC)cc4OC)CC3)ccc21,-6.2
Cc1c(-c2cccs2)nc2ccccc2c1C(=O)O,-3.1
O=C1/C(=C/c2ccc(Br)o2)SC(=S)N1c1ccccc1,9.9
COc1ccc(C2CC(=O)C3=C(C2)Nc2ccccc2NC3c2c(Cl)cccc2Cl)cc1 (centres undefined),2.0
SMILES,ER stress surv
Cc1ccc(C2CC(C(F)(F)F)n3ncc(C(=O)N(Cc4ccccc4)Cc4ccccc4)c3N2)cc1 (centres undefined),3.6
COc1ccccc1NC(=O)c1c(NC(=O)Cc2ccccc2)sc2c1CCCCC2,9.7
COc1ccc(C2CC(=O)C3=C(C2)Nc2ccccc2NC3c2ccc(OCc3ccccc3)cc2)cc1 (centres undefined),94.2*
CCC1CCc2c(sc(NC(=O)c3c(Cl)cccc3Cl)c2C(N)=O)C1 (centres undefined),0.3
COc1ccc(NC(=O)C2CN(S(=O)(=O)c3ccccc3)CCN2S(=O)(=O)c2ccccc2)c(OC)c1 (centres undefined),10.5
Cc1nc(NC(=O)c2ccccc2)sc1-c1csc(Nc2ccc(N)cc2)n1,-7.9
COc1cc(OC)c(C2C(C(=O)OCC3CCCO3)=C(C)NC3=C2C(=O)CCC3)cc1OC (centres undefined),-1.5
CCC(Oc1ccccc1)C(=O)N1CCN(C(c2ccccc2)c2ccccc2)CC1 (centres undefined),47.3
O=C(CC(C(=O)O)N1CCOCC1)c1ccccc1 (centres undefined),0.9
COc1ccc(NC(=O)c2cc(-c3ccc(OC)cc3OC)nc3ccccc23)c(OC)c1,4.0
COc1ccc(/C=N/OCC(=O)N2CCN(C(c3ccccc3)c3ccccc3)CC2)cc1OC,116.3*
CCOc1ccc(C2C(C(=O)/C=C/c3ccccc3)=C(O)C(=O)N2CCCCCC(=O)O)cc1 (centres undefined),-2.4
CCOC(=O)C1CCN(Cn2nc(-c3ccc(C)cc3)oc2=S)CC1,-0.3
CN1CCN(Cn2c(O)c(N=NC(=O)c3ccccc3Br)c3ccccc32)CC1,4.9
CCOc1ccccc1N1CCN(C(=O)c2sc3ccccc3c2Cl)CC1,125.3*
